Test systems include DU-145 prostate; K-562 leukemia; MALME-3M melanoma; MDA-MB-231 breast; RXF 393 renal; SF-268 CNS; SF-295 CNS; SF-539 CNS; UACC-257 melanoma; M14 melanoma; HCT-15 colon; HT29 colon; SNB-75 CNS; SNB-19 CNS; U251 CNS; PC-3 prostate; SK-MEL-5 melanoma; UACC-62 melanoma; LOX IMVI melanoma; SK-MEL-28 melanoma.
Holding throughout (test): NCI-60 one-dose screen, 48 h (100 = growth as untreated, 0 = no growth, -100 = all killed)
Holding throughout (details): 10 µM unless noted

This is part of a sample that, as a whole, favours compounds with a hit. Of some 83,000 tested, about 20% had one in any assay.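 Each cell line was grown in a 96-well plate and treated with one concentration of compound for 48 hours. Values below 10 were considered active.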 A number with no mark means an inactive call. The source made the active and inactive calls.

Turning to `COc1cc(OC)c(NC(=O)c2cc3ccccc3cc2O)cc1Cl`, the growth was 46.4% in the assay on DU-145 prostate; 23.4% with K-562 leukemia; 19.5% with MALME-3M melanoma; 70.4% in the assay with MDA-MB-231 breast; 120% with RXF 393 renal; 51.2% with SF-268 CNS. In addition, the growth with SF-295 CNS is 53.3%; with SF-539 CNS, 52.9%; with UACC-257 melanoma it was 59.8%; in the assay with M14 melanoma, 42.1%; in the assay on HCT-15 colon, 48.5%; with HT29 colon, 101%. In addition, the growth with SNB-75 CNS is 86.9%; with SNB-19 CNS, 51%; in the assay on U251 CNS, 17.7%; in the assay on PC-3 prostate, -0.247% (active); in the assay with SK-MEL-5 melanoma, 51.4%; in the assay on UACC-62 melanoma, 3.04% (active). Also, the growth is 24.2% in the assay with LOX IMVI melanoma and 53.6% with SK-MEL-28 melanoma.
`COc1cc2c(c(OC)c1OC)CCC(c1cccc(C(=O)Nc3cccc(Cl)c3)c1)O2` (stereo not given): the growth in the assay on DU-145 prostate was 81%; with K-562 leukemia, 38.2%; with MALME-3M melanoma it was 75.2%; in the assay on MDA-MB-231 breast, 25.7%; with RXF 393 renal, 66.9%; with SF-268 CNS, 72.1%. Further, the growth in the assay with SF-295 CNS was 65%; with SF-539 CNS it was 77.6%; in the assay on UACC-257 melanoma it was 74.5%; in the assay with M14 melanoma, 62.1%; in the assay with HCT-15 colon, 75.2%; in the assay with HT29 colon, 63.6%. For the same compound, the growth is 63.7% in the assay with SNB-75 CNS; 76.5% in the assay on SNB-19 CNS; 72.4% in the assay with U251 CNS; 34% with PC-3 prostate; 63% in the assay with SK-MEL-5 melanoma; 53.4% in the assay with UACC-62 melanoma. The growth in the assay on LOX IMVI melanoma is 65.2%; in the assay with SK-MEL-28 melanoma it was 78.1%.
As to `CN(C)c1ccc(C(=O)OCCCCCCl)cc1`, the growth in the assay on DU-145 prostate was 96.4%; in the assay with K-562 leukemia, 106%; in the assay with MALME-3M melanoma, 89%; in the assay on MDA-MB-231 breast it was 87.4%; with RXF 393 renal it was 102%; with SF-268 CNS it was 94%. The growth was 98.9% with SF-295 CNS; 96.1% with SF-539 CNS; 109% in the assay on UACC-257 melanoma; 95.3% in the assay on M14 melanoma; 100% in the assay on HCT-15 colon; 99.1% in the assay with HT29 colon. In addition, the growth was 78.4% in the assay on SNB-75 CNS; 95.6% with SNB-19 CNS; 99.7% in the assay on U251 CNS; 87.1% in the assay with PC-3 prostate; 98.5% in the assay with SK-MEL-5 melanoma; 94.5% with UACC-62 melanoma. The growth is 102% with LOX IMVI melanoma and 103% with SK-MEL-28 melanoma.
Consider `COc1ccc(C(C)=O)cc1S(=O)(=O)Nc1c(N)nc(SC)[nH]c1=O`, for which the growth in the assay with DU-145 prostate is 107%; in the assay on K-562 leukemia, 93%; with MALME-3M melanoma, 96.4%; in the assay with MDA-MB-231 breast, 111%; with RXF 393 renal, 107%; in the assay on SF-268 CNS it was 96.1%. Besides, the growth with SF-295 CNS was 98.1%; with SF-539 CNS, 108%; in the assay with UACC-257 melanoma, 103%; with M14 melanoma it was 94.8%; in the assay with HCT-15 colon, 100%; with HT29 colon, 104%. Besides, the growth in the assay on SNB-75 CNS is 98.2%; in the assay with SNB-19 CNS, 109%; in the assay with U251 CNS it was 111%; in the assay on PC-3 prostate, 104%; in the assay with SK-MEL-5 melanoma, 100%; with UACC-62 melanoma, 97.1%. Moreover, the growth is 96.3% in the assay with LOX IMVI melanoma and 109% with SK-MEL-28 melanoma.
In the case of `CCCCCCCC[C@@H]1N[C@@H](C(=O)OC)Cc2c1[nH]c1ccccc21`, the growth was 106% with DU-145 prostate; 88.4% in the assay on K-562 leukemia; 83% with MALME-3M melanoma; 96.2% in the assay with MDA-MB-231 breast; 96.6% with RXF 393 renal; 97.3% in the assay on SF-268 CNS. The growth in the assay with SF-295 CNS is 102%; in the assay with SF-539 CNS it was 93.7%; with UACC-257 melanoma it was 101%; in the assay with M14 melanoma, 102%; in the assay with HCT-15 colon, 94.2%; in the assay on HT29 colon, 111%. Moreover, the growth with SNB-75 CNS is 81.6%; with SNB-19 CNS, 96.6%; in the assay with U251 CNS, 91.5%; in the assay on PC-3 prostate it was 94.6%; in the assay with SK-MEL-5 melanoma it was 97.3%; in the assay on UACC-62 melanoma it was 69.1%. Besides, the growth was 93.1% in the assay with LOX IMVI melanoma and 94.2% with SK-MEL-28 melanoma.
As for `COc1ccccc1CNc1c2ccccc2nc2ccccc12`, the growth was 50.5% in the assay on DU-145 prostate; 10.1% in the assay with K-562 leukemia; 45.9% in the assay with MALME-3M melanoma; 57.6% with MDA-MB-231 breast; 30.6% in the assay on RXF 393 renal; 65.1% in the assay on SF-268 CNS. In addition, the growth in the assay with SF-295 CNS was 37.4%; in the assay on SF-539 CNS, 21.2%; in the assay with UACC-257 melanoma, 64.1%; in the assay on M14 melanoma it was 40.8%; in the assay with HCT-15 colon, 26%; in the assay on HT29 colon, 17.7%. Further, the growth was 63.5% in the assay on SNB-75 CNS; 35.8% in the assay with SNB-19 CNS; 38.6% in the assay on U251 CNS; 43.2% with PC-3 prostate; 59.2% in the assay on SK-MEL-5 melanoma; 60.5% with UACC-62 melanoma. Moreover, the growth in the assay with LOX IMVI melanoma is 18.9%; with SK-MEL-28 melanoma, 80%.
With `CSc1nc2ncc([N+](=O)[O-])c(=O)n2[nH]1`, the growth in the assay on DU-145 prostate was 110%; in the assay on K-562 leukemia, 104%; with MALME-3M melanoma, 101%; in the assay on MDA-MB-231 breast it was 108%; in the assay with RXF 393 renal it was 105%; with SF-268 CNS, 98.8%. Further, the growth with SF-295 CNS was 96.6%; in the assay on SF-539 CNS, 100%; in the assay on UACC-257 melanoma, 105%; in the assay on M14 melanoma, 98.4%; with HCT-15 colon it was 105%; with HT29 colon, 107%. The growth was 93% in the assay with SNB-75 CNS; 103% in the assay on SNB-19 CNS; 102% in the assay with U251 CNS; 98.1% in the assay with PC-3 prostate; 103% in the assay with SK-MEL-5 melanoma; 101% in the assay on UACC-62 melanoma. The growth with LOX IMVI melanoma is 101%; in the assay on SK-MEL-28 melanoma, 105%.
Consider `O=C(OC(CO)C(=O)NC12CC3CC(CC(C3)C1)C2)c1ccc(Cl)cc1` (stereo not given), for which the growth in the assay with DU-145 prostate is 103%; in the assay on K-562 leukemia, 95.5%; with MALME-3M melanoma, 104%; in the assay with MDA-MB-231 breast, 105%; in the assay with RXF 393 renal it was 103%; in the assay on SF-268 CNS, 104%. The growth was 100% in the assay with SF-295 CNS; 96% with SF-539 CNS; 100% with UACC-257 melanoma; 97.6% in the assay with M14 melanoma; 99.4% in the assay with HCT-15 colon; 100% with HT29 colon. Besides, the growth in the assay with SNB-75 CNS is 102%; in the assay on SNB-19 CNS it was 98.8%; in the assay on U251 CNS it was 96.7%; in the assay on PC-3 prostate, 98.6%; in the assay on SK-MEL-5 melanoma it was 98.3%; in the assay with UACC-62 melanoma it was 96.6%. In addition, the growth with LOX IMVI melanoma was 101%; with SK-MEL-28 melanoma it was 108%.

(Values after PubChem BioAssay (NCI).)
